Screening data (PubChem)
In the library only some 21% were active in any assay of this set; here they are far more common.
Cycloheximide cs = Cycloheximide Counterscreen for Small Molecule Inhibitors of Shiga Toxin. cell reporter, cycloheximide protein synthesis inhibition counterscreen. max response, %. actives 12% (n = 300,000). AID 2314, 2010; in the data active = max response mostly above about 13%, no sharp cut-off; inactive = mostly below about 14%; note: read at 38.3 µM for the half of the compounds with a filed dose; 0% is about no effect
Pf growth 96h = Primary qHTS for delayed death inhibitors of the malarial parasite plastid, 96 hour incubation; actives 6.9% (n = 320,000); Potency, µM (doses to about 28.7 µM), without a hit: at the highest dose activity change, negative = inhibition, actives largely listed as inhibitors; AID 504834, 2011; P. falciparum luciferase reporter growth, 96 h; active = well fitted inhibition curve with a large enough effect; inconclusive = small, poorly fitted or top-dose-only effect, or another doubt; inactive = no such curve, though single readings can be large or run the other way; note: potency is the fitted concentration of half-maximal effect; % is set by controls: 0 for no effect and ±100 for the full control effect
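96 h incubation, 37 C, 5% CO2, of luciferase-reporter P. falciparum-infected RBCs (2% hematocrit, 0.05% parasitemia final) with test compounds; endpoint luminescence.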
Shiga inhibitor = A qHTS for Small Molecule Inhibitors of Shiga Toxin; inhibition, % at 38.7 µM; Vero cells, Shiga toxin protein synthesis inhibition reporter; actives 9.2% (n = 290,000); in the data active = inhibition mostly above about 28%, no sharp cut-off; inactive = mostly below about 43%; note: 0% is about no effect
Pf growth 48h = Primary qHTS for delayed death inhibitors of the malarial parasite plastid, 48 hour incubation. P. falciparum luciferase growth in erythrocytes, 48 h. Potency, µM (top dose mostly 28.7 µM), for the others: top-dose activity change, negative = inhibition, most hits filed as inhibitors. actives 5.9% (n = 310,000); active = well fitted inhibition curve with a large enough effect; inconclusive = small, poorly fitted or top-dose-only effect, or another doubt; inactive = no such curve, though single readings can be large or run the other way; note: potency is the fitted concentration of half-maximal effect; % is set by controls: 0 for no effect and ±100 for the full control effect
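A one-generation exposure of luciferase-tagged malaria parasites in RPMI 1640/Albumax erythrocyte culture, 37 C and 5% CO2. Inhibition is inferred from decreased luminescence after adding detection reagent.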
SARS PLpro yeast = qHTS of Yeast-based Assay for SARS-CoV PLP; Potency, µM (doses to about 32.9 µM), inactives show at the highest dose activity, positive = growth rescue, most hits filed as activators; AID 485353, 2010; S. cerevisiae expressing SARS-CoV PLpro, growth rescue; actives 0.19% (n = 330,000); note: potency is the fitted concentration of half-maximal effect; 0% is about no effect; nearly all actives have a fitted effect of over 55% in size
NS1 inh = qHTS Assay for Inhibitors of Influenza NS1 Protein Function | Potency, µM (highest dose often 46.1 µM), for the others: at the top dose activity, positive = more growth | actives 0.4% (n = 270,000) | AID 2326, 2010; note: potency is the fitted concentration of half-maximal effect; actives are rising curves; nearly all actives have a fitted effect of over 50% in size
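Read-out: OD600 growth recovery of NS1-expressing budding yeast. Cells grown overnight at 30C in -URA glucose medium, washed, resuspended and diluted 1:100 in 2% galactose assay medium, pH 6.0. Same strain lacking NS1 served as positive control.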
* = called active by the depositor; ? = inconclusive; nt = not tested or not shown; [ ] = another dose, or the depositor's remark. Unless noted, calls come from the whole dose curve.

SMILES | Cycloheximide cs | Pf growth 96h | Shiga inhibitor | Pf growth 48h | SARS PLpro yeast | NS1 inh
COc1cc(S(=O)(=O)N(Cc2cccnc2)Cc2cccc(OC)c2OC)ccc1-n1cnnn1 | -3 | ? | -2 | ? | -2% | -98%
COc1ccccc1S(=O)(=O)CC(O)COc1ccc(F)cc1Cl (stereo not drawn) | 10 | 0% | -9 | 14% | 1% | 1%
CCc1ccc(-n2c(C)n[nH]c2=S)cc1 | -6 | 16% | 39 | 28% | 0% | 7%
CCCCCc1ccc(-c2cn(CC3CCCCC3)nn2)cc1 | 0 | 12µM* | 14 | 79% | 0% | ?
CCOC(=O)c1c(C)[nH]c(C)c1C(=O)COC(=O)c1cccc(S(=O)(=O)N(CC)CC)c1 | -2 | 9.3µM* | -14 | 15µM* | -8% | 11%
C=C(C)CSc1nc(N)cc(=O)[nH]1 | -2 | 72% | -5 | nt | 2% | 3%
C[C@@]12CC(=O)[C@@H]3[C@@H](CCC4=CC(=O)CC[C@]43C)[C@@H]1CC=C2CC(=O)O | nt | nt | nt | nt | nt | -7%
Cc1ccc2[nH]cc(/C=C/c3cc[n+](C)cc3)c2c1 | -4 | ? | -1 | -1%[0.00184 µM] | -1% | 5%
O=C(Oc1ccc2cc(Br)ccc2c1)c1cccnc1 | -2 | 58% | 36 | 13% | 1% | -2%
COC(=O)C1=C(C)N(C2CCCCC2)C(=O)C1 | -2 | 1.9µM* | -14 | 1% | 1% | 1%
CCCN(CC1CC1)c1nc(C)nc(Nc2c(Cl)cc(Cl)cc2Cl)c1Cl | nt | nt | nt | nt | nt | -17%
COC(=O)c1ccc(NC(=O)C(=O)c2c[nH]c3ccccc23)cc1 | 0 | 128% | 2 | 46% | -6% | -17%
COc1ccc(CC(=O)NCc2cccs2)cc1OC | -2 | ? | -16 | nt | -5% | -1%
O=C(CSc1ccc(F)cc1)Nc1ccc(Br)cc1 | 47* | 17%[5.75 µM] | 67* | 74% | -2% | -9%
COc1cc(C=O)ccc1OCCSc1ccc(C)cc1 | 39* | 68% | 46* | 99% | -9% | -12%
Cn1c(=O)c2c(nc(SCCOc3ccc4ccc(=O)oc4c3)n2C)n(C)c1=O | -3 | 13µM* | -7 | 9% | 10% | -2%
COc1ccccc1CNC(=O)c1[nH]c(C)c(C(C)=O)c1C | 17 | ? | 20 | -39% | 2% | 0%
COc1cccc(CC(=O)Nc2nc3ccccc3[nH]2)c1 | 24* | -3% | 65 | 36% | 0% | 7%
COC(=O)c1cc(NC(=S)NC(=O)c2ccccc2)ccc1N1CCOCC1 | -1 | 1% | -5 | 86% | ? | -16%
CC1Cc2cc(S(=O)(=O)NCc3ccccc3)ccc2N1C(=O)C1CC1 (stereo not drawn) | 26* | ? | 2 | 26% | 3% | 1%
NC1=NC[C@H](Cc2ccccc2)N1CCc1cc(C(F)(F)F)cc(C(F)(F)F)c1 | -3 | ? | -6 | 3.3µM* | 1% | -4%
CCOC(=O)Nc1ccc2c(CN3CCN(S(=O)(=O)c4ccccc4F)CC3)cc(=O)oc2c1 | nt | 10µM* | nt | 9.3µM* | 0% | nt
O=C(CCS(=O)(=O)c1ccccc1)N1CCCc2ccccc21 | 19* | 39% | 57* | 36% | -4% | 2%
CCCOc1ccc(C(F)(F)F)cc1NC(=O)C1CC(=O)N(Cc2ccco2)C1 (stereo not drawn) | nt | -26% | nt | ? | 1% | nt
COc1ccc(CCn2nnnc2C(C(C)C)N2CCN(c3ncccn3)CC2)cc1OC (stereo not drawn) | 11 | ? | -13 | 9.3µM* | 6% | -23%
SMILES | Cycloheximide cs | Pf growth 96h | Shiga inhibitor | Pf growth 48h | SARS PLpro yeast | NS1 inh
C=CC[n+]1c(/C=C2\C=Cc3cc(C)ccc3N2CC)ccc2ccccc21 | -2 | ? | -11 | 13µM* | -25% | nt
CSCC[C@H](N)C(=O)NC[C@H]1O[C@@H](n2cnc3c(N)ncnc32)[C@H](O)[C@@H]1O | nt | nt | nt | nt | 19% | nt
O=C(N/N=C/c1ccc([N+](=O)[O-])o1)c1cc(-c2cccc(Br)c2)nc2ccccc12 | -2 | 0.83µM* | -4 | ? | 4% | 12%
OCCNCCCCOc1ccc(OCc2ccccc2)cc1 | 34* | 29% | 86* | -19% | -6% | 0%
COc1ccc(CCN(C(=O)C(F)(F)F)C(C(=O)NC2CCCC2)c2cccs2)cc1OC (stereo not drawn) | 9 | 7.4µM* | -4 | ? | -1% | -2%
Cc1ccc(C(=O)NN=C2CCCCCC2)s1 | 47* | -22% | 59* | 2% | -5% | 5%
CSCCC(NC(=O)c1ccccc1)C(=O)N1CC(C)OC(C)C1 (stereo not drawn) | nt | -2% | nt | -10% | 5% | nt
Cc1ccc(-n2nc3c(=O)n(CC(=O)NCCCc4ccccc4)nc(C)c3c2C)cc1 | -4 | ? | -3 | 13% | -5% | 8%
Cc1cc(C(=O)Nc2ccc3nc(C)sc3c2)c2ccccc2n1 | -2 | -21% | 13 | -8% | -2% | 10%
C/C(Cn1ncc(N2CCOCC2)c(Cl)c1=O)=N\O | -2 | 8% | 6 | 23% | 1% | 1%
CCC1(C)NC(=O)N(/N=C/c2cc(OC)c(O)c(OC)c2)C1=O (stereo not drawn) | -5 | -17% | 22 | 14% | -3% | nt
CCn1c(=O)c2cc(C(=O)NCCN(C)C)sc2c2ccccc21 | -4 | 0% | -6 | -4%[0.00184 µM] | 0% | 3%
COc1cccc2cc(CC(=O)c3ccc(C)cc3C)c(=O)oc12 | 55* | -6% | 73* | -10% | -2% | -3%
O=C(/C=C/c1cccc(F)c1)c1ccc(N2CCOCC2)cc1 | 50* | -8% | 99* | 241% | 0% | 0%
COc1cc(N/N=C/c2ccc(N(C)C)cc2)ncn1 | 45* | ? | 97* | 69% | 0% | 0%
CC1CCCN(C(=O)C2CCN(S(=O)(=O)c3ccc4c(c3)CC(C)N4C(=O)C3CC3)CC2)C1 (stereo not drawn) | 3 | 23% | -10 | ? | 1% | 7%
O=C(CNC(=O)c1cccs1)Nc1ncccc1O | nt | 6% | nt | 17% | -3% | nt
COc1ccc(NC(=O)CSCC(=O)Nc2nnc(C)s2)cc1 | nt | -1% | nt | -9% | 7% | nt
CC(=O)c1cccc(NC(=O)c2ccc3c(c2)OCO3)c1 | 52* | ? | nt | 84% | -7% | -35%
Cc1cccc(NC(=O)CCN2CCC(C)CC2)c1 | -3 | 7% | nt | 1% | 2% | 2%
O=C(CSc1nc2ncccc2[nH]1)NCc1ccccc1 | 16* | -1% | 6 | 0% | 1% | -6%
Cc1cc(NC(=O)CN(C)CCOc2ccccc2)ccc1Br | 3 | 0% | 18 | -13% | -7% | nt
CN(C)CCCc1cccnc1 | nt | nt | nt | nt | nt | 0%
